Among all 390,000 compounds or so, about 2,600 (0.67%) were called active.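 Rule for the calls: active = mean inhibition of replicates at least 50% and at least half of replicates each reaching 50%; inconclusive = half or more replicates reach 50% but mean below 50%; inactive = the rest.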 For the sample, actives were picked, then their nearest neighbours and some compounds at random.
Target: Transforming acidic coiled-coil-containing protein 3 (Homo sapiens) (UniProt Q9Y6A5)
Test: disruptors of ARNT/TACC3 protein interaction, primary screen, biochemical, AlphaScreen, single concentration (AID 623870);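 note: 0% = complete ARNT plus TACC3 wells and 100% = ARNT alone without TACC3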
Conditions: AlphaScreen His-ARNT PAS-B/GST-TACC3 binding, luminescence; at 9.99 µM; stronger effect = higher value; TACC3 fragment carries E629A point mutation

| Compound | inhibition |
| --- | --- |
| COC(=O)C1=C(C)Nc2ncnn2C1c1cccnc1 (stereo not given) | 18.7% (active) |
| Cn1c(N)c(C(=O)COC(=O)c2cnc(Cl)c(Cl)c2)c(=O)n(C)c1=O | 45.8% (active) |
| O=C(c1cccc(F)c1)N1CCN(c2ccc([N+](=O)[O-])c3cccnc23)CC1 | -1.2% (inactive) |
| C[C@@H](NC(=O)C[C@@H]1C[C@H]2c3cc(NC(=O)C4CCC4)ccc3O[C@H]2[C@@H](CO)O1)c1ccccc1 | -9.96% (inactive) |
| Cc1[nH]n(-c2cccc(Cl)c2)c(=O)c1/C=N/n1c(C)nc2ccccc2c1=O | 46.7% (active) |
| Cc1c(NC(=O)CSc2cccc3cccnc23)c(=O)n(-c2ccccc2)n1C | 93.2% (active) |
| O=C(CN1C(=O)COc2ccccc21)Nc1ccc(F)cc1 | 55.9% (active) |
| C/C=C/c1ccc([C@H]2[C@@H](CO)N(S(C)(=O)=O)[C@@H]2CN(C)C(=O)CC)cc1 | 7.87% (inactive) |
| Cc1ccc(S(=O)(=O)N(C)C[C@H]2Oc3c(NC(=O)C4CC4)cccc3C(=O)N([C@@H](C)CO)C[C@@H]2C)cc1 | -6.68% (inactive) |
| O=C(CCN1C(=O)C2C3C=CC(C3)C2C1=O)Nc1ccccc1F (stereo not given) | -30.3% (inactive) |
| COc1ccccc1C#Cc1ccc([C@@H]2[C@H](CO)N3CCCCN(CCC(F)(F)F)C[C@@H]23)cc1 | 26% (inactive) |
| Cc1nn(C)cc1/C=C1\CCC/C(=C\c2cn(C)nc2C)C1=O | 2.65% (inactive) |
| CC(C)NC(=O)N(C)C[C@H]1Oc2cc(C#Cc3ccccn3)ccc2S(=O)(=O)N([C@H](C)CO)C[C@@H]1C | -1.38% (inactive) |
| CCc1cccc(NC(=O)COC(=O)c2cc(=O)c3ccccc3o2)c1 | -1.51% (inactive) |
| Cc1cccc(-n2cnc(C(=O)NNC(=S)Nc3ccccc3)c2)n1 | 70.3% (active) |
| CC[C@]1(O)C[C@@H]2CN(CCc3c([nH]c4ccccc34)[C@@](C(=O)OC)(c3cc4c(cc3OC)N(C)[C@H]3[C@@](O)(C(=O)OC)[C@H](OC(C)=O)[C@]5(CC)C=CCN6CC[C@]43[C@@H]65)C2)C1 | 16% (inactive) |
| C[C@@H]1CN([C@H](C)CO)C(=O)Cc2cc(NC(=O)Nc3cccc4ccccc34)ccc2O[C@@H]1CN(C)Cc1ccc(C(=O)O)cc1 | -8.02% (active) |
| Cc1noc(C)c1NC(=O)Nc1ccc2c(c1)C(=O)N([C@@H](C)CO)C[C@H](C)[C@@H](CN(C)Cc1ccncc1)OCCCC[C@@H](C)O2 | -0.402% (inactive) |
| Cc1noc(C)c1S(=O)(=O)N(C)C[C@H]1OCCCC[C@H](C)Oc2ccc(NS(=O)(=O)c3ccccc3)cc2C(=O)N([C@H](C)CO)C[C@@H]1C | -5.63% (inactive) |
| C[C@@H]1CN([C@@H](C)CO)C(=O)c2cccc(NC(=O)c3ccncc3)c2O[C@H]1CN(C)S(=O)(=O)c1ccc(F)cc1 | -8.57% (inactive) |
| CCNC(=O)C[C@@H]1CC[C@H](NC(=O)NC2CCCCC2)[C@H](CO)O1 | 14.7% (inactive) |
| CN1[C@@H]2c3ccc(C4=CCCCC4)c(=O)n3C[C@H]1[C@H](CO)[C@H]2C(=O)NCc1ccc(F)cc1 | 3.89% (inactive) |
| O=S(=O)(N[C@@H]1CC[C@@H](CCn2cc(-c3ccccn3)nn2)O[C@@H]1CO)c1cccc(Cl)c1 | 69.9% (active) |

| Compound | inhibition |
| --- | --- |
| CC(=O)Nc1cccc(C(=O)OCC(=O)Nc2nnc(-c3ccccc3)o2)c1 | 55.1% (active) |
| C[C@H](CO)N1C[C@H](C)[C@@H](CN(C)C)Oc2cc(C#Cc3ccccc3)ccc2S1(=O)=O | 8.14% (inactive) |
| COc1ccccc1NC(=O)N[C@H]1CC[C@H](CCNC(=O)Cc2ccccn2)O[C@@H]1CO | 6.44% (inactive) |
| Cc1ccccc1Nc1nc(N)nc(CSc2nnc3ccccn23)n1 | -0.395% (inactive) |
| CCCC#Cc1ccc2c(c1)O[C@@H](CN(C)C(=O)CC)[C@@H](C)CN([C@H](C)CO)S2(=O)=O | 5.6% (inactive) |
| CNC[C@@H]1Oc2ccc(NC(=O)CCC(F)(F)F)cc2C(=O)N([C@@H](C)CO)C[C@@H]1C | -4.46% (inactive) |
| COc1ccccc1-c1cn(CC[C@@H]2CC[C@@H](NC(=O)c3ccccc3F)[C@H](CO)O2)nn1 | 1.05% (inactive) |
| O=C(Nc1cc(F)ccc1F)N1C[C@H]2[C@@H](c3ccccc31)[C@@H](CO)N2CC1CCCC1 | -1.12% (inactive) |
| Cc1oc2c(C)c3oc(=O)c(CC(=O)N[C@@H](CC(C)C)C(=O)N[C@@H](Cc4ccccc4)C(=O)O)c(C)c3cc2c1C | 2.61% (inactive) |
| CO[C@@H]1CN(C)C(=O)c2ccc(NC(=O)Nc3ccccc3)cc2OC[C@H](C)N(C(=O)CC2CC2)C[C@@H]1C | -5.39% (inactive) |
| C/C(=N/N1CCN(Cc2cccc3ccccc23)CC1)c1cccnc1 | 3.31% (inactive) |
| COc1ccc(S(=O)(=O)N(C)C[C@H]2OCCCC[C@@H](C)Oc3ccc(NC(=O)CCC(F)(F)F)cc3C(=O)N([C@@H](C)CO)C[C@H]2C)cc1 | -1.27% (inactive) |
| O=C(CN1CCOCC1)N[C@@H]1CC[C@@H](CCn2cc(C3CCCCC3)nn2)O[C@@H]1CO | 0.304% (inactive) |
| COCC#Cc1cnc2c(c1)C(=O)N([C@@H](C)CO)C[C@@H](C)[C@@H](CN(C)C(=O)Nc1ccc(OC)cc1)O2 | 4.88% (inactive) |
| C/C(=N\NC(=O)Cc1ccc(Cl)cc1)c1ccccn1 | 28.6% (active) |
| CO[C@H]1CN(C)C(=O)c2cc(NC(=O)Nc3cccc(F)c3)ccc2OC[C@H](C)N(C(C)=O)C[C@H]1C | 28% (inactive) |
| O=C(Nc1ccccc1)Oc1cccc2cccnc12 | -7.89% (inactive) |
| COc1cc(C2c3cc4c(cc3C(O)C3COC(=O)C23)OCO4)cc(OC)c1OC (stereo not given) | -5.89% (inactive) |
| C[C@@H]1CN([C@@H](C)CO)C(=O)c2cc(C3=CCCC3)cnc2O[C@@H]1CN(C)C(=O)Cc1ccncc1 | 3.47% (inactive) |
| CCOc1ccc(N/C(N)=N/c2nc(C)c(C)c(=O)[nH]2)cc1 | -20.7% (inactive) |
| CN1C(=O)c2cc(NC(=O)Nc3ccccc3Cl)ccc2OC[C@H]2O[C@H](CC(=O)NCCCN3CCOCC3)CC[C@H]21 | -6.44% (inactive) |
| CN(c1ccc(C(=O)N2CCc3ccccc3C2)cc1)S(C)(=O)=O | 54% (active) |

Reference: PubChem BioAssay AID623870 (Broad Institute, 2012)
